Results from PubChem BioAssay AID1832 (Broad Institute, 2009).
Among all 300,000 compounds or so, about 1,100 (0.37%) were called active. The list comes from a sample in which actives are over-represented; it also holds similar structures and randomly drawn compounds. Values without a mark were called inactive.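 Rule for the calls: active = inhibition past about -25% in most replicates, and total fluorescence under double the plate's negative control median (limit read from the data); inconclusive = replicates evenly split on the limit, or fluorescence at least double controls; inactive = too little inhibition in most replicates.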

target: Zinc finger protein mex-5 (Caenorhabditis elegans) (UniProt Q9XUB2); assay: MEX-5 zinc finger RNA-binding disruptors – biochemical, C. elegans, fluorescence polarization, MLPCN library, primary screen (AID 1832); settings: MEX-5/FITC-TCR2 RNA binding, at 10 µM, hits give low values;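 note: 0% = DMSO and -100% = 5 µM competing unlabeled TCR2 RNA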
Sequence (Q9XUB2 whole entry, looked up): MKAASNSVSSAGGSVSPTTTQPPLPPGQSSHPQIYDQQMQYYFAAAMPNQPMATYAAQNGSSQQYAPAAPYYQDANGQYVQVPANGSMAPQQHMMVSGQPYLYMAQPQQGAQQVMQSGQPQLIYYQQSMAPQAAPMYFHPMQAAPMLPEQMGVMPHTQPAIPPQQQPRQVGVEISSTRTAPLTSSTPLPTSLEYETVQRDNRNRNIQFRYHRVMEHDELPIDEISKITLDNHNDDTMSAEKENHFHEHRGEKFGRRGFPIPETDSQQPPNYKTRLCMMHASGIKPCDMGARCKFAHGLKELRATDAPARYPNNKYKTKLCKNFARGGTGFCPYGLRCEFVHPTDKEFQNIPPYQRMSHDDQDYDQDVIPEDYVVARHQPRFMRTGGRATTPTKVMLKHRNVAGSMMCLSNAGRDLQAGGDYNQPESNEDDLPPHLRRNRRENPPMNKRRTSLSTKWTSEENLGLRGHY

Compared with `COc1ccc(CCn2c(=N)c(C(=O)NCC3CCCO3)cc3c(=O)n4cccc(C)c4nc32)cc1OC` (centres undefined), `Cc1cccn2c(=O)c3cc(C(=O)NCC4CCCO4)c(=N)n(Cc4ccc(F)cc4)c3nc12` (centres undefined) is lower in activity score (negative = inhibition of binding): 1.85% for the first, -0.627% for the second.

Going from `CN(C)C(CNC(=O)c1cccc(S(=O)(=O)Nc2ccc(Br)cc2)c1)c1ccco1` (centres undefined) to `O=c1ccc(-c2ccc(S(=O)(=O)Nc3ccccc3)o2)n[nH]1`, the activity score (negative = inhibition of binding) rises from -4.39% to 1.3%.

First: O=C(Nc1ccccc1Cc1ccccc1)c1ccc2c(c1)SC1=NS(=O)(=O)CCN12
Second: Cc1ccc(-c2cc(C(=O)NC3CCN(Cc4ccccc4)CC3)c3ccccc3n2)cc1
The activity score (negative = inhibition of binding) of the first is higher: 1.1% for the first, -2.28% for the second.

Compared with `COc1ccccc1Oc1nc(-c2cccnc2)nc2ccccc12`, `Fc1ccc(/C=N/Nc2nc(-c3cccnc3)nc3ccccc23)cc1` is higher in activity score (negative = inhibition of binding): 3.68% for the first, 4.03% for the second.

Compared with `O=C(NCc1ccc2c(c1)OCO2)C(=O)NCC1OCCN1S(=O)(=O)c1ccc(F)cc1` (centres undefined), `O=C(Nc1ccc(F)cc1)C(=O)c1cn(CC(=O)N2CCOCC2)c2ccccc12` is lower in activity score (negative = inhibition of binding): -0.888% for the first, -1.93% for the second.

First: COc1ccc(CNc2nc3c(c(=O)[nH]c(=O)n3C)n2Cc2ccccc2)cc1
Second: COc1ccc(CNC(=O)C(Cc2ccccc2)n2cccc2)cc1 (centres undefined)
The activity score (negative = inhibition of binding) of the first is lower: -0.659% for the first, 2.2% for the second.

Going from `COCCn1c(N)c(N(Cc2ccccc2)C(=O)C2CCCCC2)c(=O)[nH]c1=O` to `CCCCn1c(N)c(N(Cc2ccccc2OC)C(=O)COc2cc(C)ccc2Cl)c(=O)[nH]c1=O`, the activity score (negative = inhibition of binding) falls from 1.74% to -0.677%.

First: Cc1nnc(SCc2ccc(C(=O)c3ccc(Cl)cc3)o2)n1-c1ccccc1
Second: Cc1ccccc1NC(=S)NC(=O)Cc1ccc(Cl)cc1
The activity score (negative = inhibition of binding) of the first is lower: -1.84% for the first, 0.984% for the second.

First: COc1ccc(CC(=O)NCc2nnc(SCC(=O)Nc3ncc(C)s3)n2C)cc1
Second: COc1ccc(CC(=O)Nc2c(C(N)=O)oc3ccccc23)cc1
The activity score (negative = inhibition of binding) of the first is lower: 0.258% for the first, 0.725% for the second.

Compared with `COc1ccc(C(=O)O/N=C(\N)c2ccccn2)cc1[N+](=O)[O-]`, `COc1cccc(OCC(=O)NNC(=O)c2cnccn2)c1` is lower in activity score (negative = inhibition of binding): -0.00548% for the first, -22.4% for the second.

Compared with `O=C(CN1C(=O)c2cccnc2Oc2ccc(Cl)cc21)Nc1ccc(F)cc1`, `CN(C)c1ccc(NC(=S)N(CCc2ccccc2)C2CC(=O)N(c3c(Cl)cccc3Cl)C2=O)cc1` (centres undefined) is higher in activity score (negative = inhibition of binding): -1.82% for the first, 0.224% for the second.

Going from `COCCCNCC(=O)Nc1sc(C)c(C)c1C(=O)OC` to `Cc1cccc(NC(=O)COC(=O)CCc2ccccc2)c1C`, the activity score (negative = inhibition of binding) rises from 0.906% to 0.968%.

Going from `Cc1ccc(O)c(CCc2ccccc2)n1` to `CCSCc1nc(N)nc(NCCc2ccccc2)n1`, the activity score (negative = inhibition of binding) rises from -3.03% to -1.2%.

Going from `Cc1[nH]c2ccccc2c1/C=N\NC(=O)Cn1nnc(-c2ccccc2)n1` to `Nc1nnn(CC(=O)N/N=C/c2ccccc2)n1`, the activity score (negative = inhibition of binding) falls from 0.39% to -0.796%.

Going from `COc1cccc(NC(=O)CS(=O)(=O)c2cn(CC(=O)N3CCOCC3)c3ccccc23)c1` to `O=C(COC(=O)CCOc1ccccc1)Nc1cc(S(=O)(=O)N2CCCCC2)ccc1Cl`, the activity score (negative = inhibition of binding) rises from -1.81% to -0.682%.

First: COc1ccc(-c2n[nH]c3c2CN(C(=O)c2ccc(F)cc2)CC3)cc1
Second: COc1cccc(-c2nc(CS(=O)CC(=O)NCc3ccc(F)cc3)c(C)o2)c1 (centres undefined)
The activity score (negative = inhibition of binding) of the first is higher: 0.485% for the first, 0.156% for the second.

Compared with `Cc1cc2oc3ccc(NCCC4CCCN4C)cc3c(=O)c2cc1C` (centres undefined), `Cc1cc(/C=C2\SC(=O)N(C)C2=O)c(C)n1-c1cccc(C(=O)O)c1` is higher in activity score (negative = inhibition of binding): -10.1% for the first, -1.93% for the second.

Going from `O=C(Nc1ccc(OC(F)(F)F)cc1)c1ccc2c(c1)no[n+]2[O-]` to `COC(=O)[C@H](Cc1ccccc1)NC(=O)Nc1ccc(OC)cc1`, the activity score (negative = inhibition of binding) falls from -2.46% to -2.47%.

First: COc1ccc(-c2nc(CS(=O)CC(=O)NCc3ccccc3)c(C)o2)cc1OC (centres undefined)
Second: CCOC(=O)C(Cc1ccccc1)NC(=O)CCC(=O)c1ccc(OC)cc1 (centres undefined)
The activity score (negative = inhibition of binding) of the first is higher: 2.34% for the first, -0.523% for the second.

Going from `O=C(CCC(=O)NNc1nc2ccccc2c2nc(-c3ccccc3)nn12)NCCCN1CCCC1=O` to `O=C(CCCN1C(=O)/C(=C\c2ccco2)SC1=S)Nc1cccc2ccccc12`, the activity score (negative = inhibition of binding) falls from 0.509% to -4.74%.

Going from `COc1ccc(OC)c(-n2cc3c(=O)n(C)c(=O)n(C)c3c2)c1` to `CCC1=C(C(=O)OC)C(c2cc(OC)ccc2OC)C(C#N)=C(N)O1` (centres undefined), the activity score (negative = inhibition of binding) rises from -2.26% to -1.18%.

First: COC(=O)C1=C[C@@H](C(=O)OC)[C@@H]2C3=C(C(=O)[C@]2(C)NC(=O)c2ccccc2)[C@H](C)n2c(=O)n(C)c(=O)n2[C@@H]3C1
Second: CC(C)[C@H](NC(=O)N1c2ccccc2NC(=O)[C@@H]1C(C)C)C(=O)N[C@H](C(=O)O)c1ccccc1
The activity score (negative = inhibition of binding) of the first is lower: 0.374% for the first, 1.76% for the second.

Going from `CC(Cc1ccccc1)C(=O)N(C)Cc1ccccc1` (centres undefined) to `CC(C)(C)N(Cc1ccccc1)C(=O)c1ccncc1`, the activity score (negative = inhibition of binding) falls from 2.02% to 0.0862%.

Going from `Cc1c(C=O)c2ccccc2n1CC(=O)O` to `COCC(=O)N=Nc1c(O)[nH]c2ccccc12`, the activity score (negative = inhibition of binding) falls from -1.11% to -1.5%.

Compared with `C[C@@H](C(=O)Nc1ccc2ccccc2c1)[C@@H]1C[C@@]1(C)[C@@H](NC(=O)c1cccnc1)c1ccccc1`, `Cc1cccc(NC(=O)c2nc(S(=O)(=O)Cc3ccccc3)ncc2Cl)c1` is lower in activity score (negative = inhibition of binding): 2.99% for the first, 2.04% for the second.

First: O=C(Nc1c2c(nn1-c1cccc(Cl)c1)CS(=O)(=O)C2)c1cccs1
Second: O=C1Cc2ccccc2Sc2ccc(Cl)cc21
The activity score (negative = inhibition of binding) of the first is lower: -4.55% for the first, -1.6% for the second.

Compared with `CCCc1nnc(NC(=O)CCC(=O)N2CCN(S(=O)(=O)c3ccc(OC)cc3)CC2)s1`, `CC1CC(C)CN(c2ccc(S(=O)(=O)N3CCOCC3)cc2)C1` (centres undefined) is lower in activity score (negative = inhibition of binding): 2.03% for the first, -0.658% for the second.

Going from `CC1=C(C(N)=O)C(c2ccc(F)cc2)n2nc(CCCO)nc2N1` (centres undefined) to `Cc1cc(NC(=O)CSc2nc(=O)cc(N)n2-c2ccc(F)cc2)no1`, the activity score (negative = inhibition of binding) rises from -1.99% to 3.29%.

Going from `CCN(Cc1ccccc1)S(=O)(=O)c1cc2c3c(c1)CCN3C(=O)CC2` to `CCN(Cc1ccccc1)C(=O)CCS(=O)(=O)c1ccc2c(c1)oc(=O)n2C`, the activity score (negative = inhibition of binding) falls from 1.24% to -0.201%.

Going from `Cc1cccc(N=Nc2c(C)[nH]n(-c3ccccc3)c2=O)c1` to `O=C1Nc2ccccc2/C1=C/c1ccnc2ccccc12`, the activity score (negative = inhibition of binding) rises from -1.5% to -0.239%.

Compared with `Cc1cc(=O)n2nc(N3CCCC(C(=O)NCc4cccc(Cl)c4)C3)sc2n1` (centres undefined), `O=C(Nc1cc2c3c(c1)C1CCCC1CN3CC1CCCC21)c1ccc([N+](=O)[O-])cc1` (centres undefined) is higher in activity score (negative = inhibition of binding): 0.58% for the first, 0.805% for the second.

First: CCOc1ccc(C2=CC(c3ccccc3)n3ncnc3N2)cc1 (centres undefined)
Second: COC(=O)C1=C(C)Nc2ncnn2C1c1ccco1 (centres undefined)
The activity score (negative = inhibition of binding) of the first is higher: 0.973% for the first, 0.833% for the second.

First: Cc1ccnc(N2C(=O)c3ccc([N+](=O)[O-])cc3C2=O)c1
Second: COc1cc(S(=O)(=O)N2CCN=C2c2ccccc2)ccc1Cl
The activity score (negative = inhibition of binding) of the first is lower: 0.424% for the first, 3.19% for the second.

Going from `CCN1C(=NCC(C)C)N[C@@H](CCc2ccccc2)[C@H](C(=O)NCC(C)C)[C@H]1C` to `CCN(CC)CCOc1ccc2c(c1)C(=NNC(=O)c1ccccn1)c1cc(OCCN(CC)CC)ccc1-2`, the activity score (negative = inhibition of binding) falls from 0.663% to -21.9%.

Compared with `O=C(O)CCn1cc(/C=C/C(=O)c2ccc(Cl)cc2)c(-c2cccc(Br)c2)n1`, `CCn1nc(C)c(NC(=O)/C=C/c2ccc(OC)c(COc3ccc(Br)cc3)c2)c1C` is higher in activity score (negative = inhibition of binding): -3.47% for the first, -2.54% for the second.

First: CN(C)/C=C1/Nc2ccccc2C1=O
Second: Cc1cc(C)c(C)c(S(=O)(=O)Nc2cccnc2)c1C
The activity score (negative = inhibition of binding) of the first is lower: -9.39% for the first, 3.19% for the second.

With `CSc1nc(C)nc(C2CC2)c1C#N` the activity score (negative = inhibition of binding) was 0.165%.

`Cc1cccn2c(=O)c3cc(C(=O)NCCN4CCOCC4)c(=N)n(Cc4cccnc4)c3nc12` was tested, and the activity score (negative = inhibition of binding) was -41.6% (active).
In the case of `COc1ccc(Nc2nc(-c3cccnc3)nc3ccccc23)cn1`, the activity score (negative = inhibition of binding) is reported as -55.5% (active).
With `COCCn1c(N)c(NCc2ccccc2)c(=O)[nH]c1=O` the activity score (negative = inhibition of binding) was -67.9% (active).
With `COc1ccc(C(=O)NNC(=O)c2cnccn2)cc1[N+](=O)[O-]` the activity score (negative = inhibition of binding) was -64.4% (active).
With `O=C(Cn1cncn1)N/N=C/c1c2ccccc2cc2ccccc12` the activity score (negative = inhibition of binding) was -30% (active).
In the case of `COc1cccc(NC(=O)C(=O)c2cn(CC(=O)N3CCOCC3)c3ccccc23)c1`, the activity score (negative = inhibition of binding) is reported as -27.9% (active).
For `COc1ccc(-c2nc(CS(=O)CC(=O)NCc3ccccn3)c(C)o2)cc1` (centres undefined), the activity score (negative = inhibition of binding) was -66% (active).
In the case of `Cc1ccc(C)n1C(Cc1ccccc1)C(=O)O` (centres undefined), the activity score (negative = inhibition of binding) is reported as -27.1% (active).
For `CCN1CC=C2C(C#N)=C(N)C(C#N)(C#N)[C@H](c3ccoc3)[C@H]2C1`, the activity score (negative = inhibition of binding) was -84.8% (active).
With `CCCN1CC=C2C(C#N)=C(N)C(C#N)(C#N)C(c3cc(OC)ccc3OC)C2C1` (centres undefined) the activity score (negative = inhibition of binding) was -27.2% (active).
For `Cc1cccc(N=Nc2c(O)[nH]c3ccc(F)cc23)c1`, the activity score (negative = inhibition of binding) was -37.8% (active).
`Brc1ccc(C2=CC(c3ccco3)n3ncnc3N2)cc1` (centres undefined) was tested, and the activity score (negative = inhibition of binding) was -46.2% (active).
`COc1cc([C@H](Cc2ccccc2)NC(C)=O)oc(=O)c1` was tested, and the activity score (negative = inhibition of binding) was -29.7% (active).
`Cc1cc(C)c(/C=C2\C(=O)Nc3ccccc32)[nH]1` was tested, and the activity score (negative = inhibition of binding) was -49.3% (active).
For `CN1C(=O)/C(=C/c2ccco2)SC1=Nc1cccc(C(=O)O)c1`, the activity score (negative = inhibition of binding) was -30.7% (active).
`O=C(COC(=O)CCc1c[nH]c(=O)[nH]1)Nc1ccccc1Cl` was tested, and the activity score (negative = inhibition of binding) was -36.5% (active).
